IL1B secr inh: qHTS for Inhibitors of Inflammasome Signaling: IL-1-beta AlphaLISA Primary Screen; THP-1 LPS/ATP IL-1B secretion, AlphaLISA, 16 h; stronger effect = lower value; activity change, % at 57.5 µM; 4.7% of 360,000 active; in the data active means activity change below about -50%; inconclusive means mostly about -30% to -49%
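Secreted IL-1B measured by AlphaLISA bead assay after 16 h compound exposure of THP-1 cells; compounds (final up to 57.5 uM) added 1 h before LPS (250 ng/mL) and ATP (1.25 mM) stimulation; lower signal means less secretion.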
DT40 TDP1 no CPT: qHTS for Inhibitors of human tyrosyl-DNA phosphodiesterase 1 (TDP1): qHTS in cells in absence of CPT. DT40 Tdp1-/- hTDP1 cells, no CPT, ATP luminescence, 48 h. Potency, µM (top dose mostly 46.2 µM), hits mostly inhibitors. 15% of 420,000 active; further: nearly all actives have a fitted effect of over 55% in size
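Growth kinetics read by CellTiter-Glo luminescence after ≥48 hr at 37 °C. Cells: DT40 Tdp1-/- stably carrying human TDP1, 400 per well, compound exposure in the absence of CPT (DMSO vehicle).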
TDP1 cell CPT: qHTS for Inhibitors of human tyrosyl-DNA phosphodiesterase 1 (TDP1): qHTS in cells in presence of CPT | chicken DT40 Tdp1-/-;hTDP1 cells + 20 nM CPT, ATP luminescence, 48 h | Potency, µM (doses to about 46.2 µM), usual class: inhibitors | 12% of 420,000 active; further: nearly all actives have a fitted effect of over 55% in size
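Chicken DT40 Tdp1-/- cells complemented with human TDP1, 400 cells/well, exposed to compounds plus 20 nM camptothecin for at least 48 h at 37 C; viability read as ATP content by CellTiter-Glo luminescence.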
TDP1 inh: qHTS Assay for Inhibitors of Tyrosyl-DNA Phosphodiesterase (TDP1); recombinant TDP1, AlphaScreen DNA substrate cleavage; Potency, µM (highest dose often 130 µM), most hits filed as inhibitors; 0.28% of 350,000 active; Tyrosyl-DNA phosphodiesterase 1 (Homo sapiens), Q9NUW8; further: nearly all actives have a fitted effect of over 40% in size
Target sequence (Q9NUW8 whole entry, looked up): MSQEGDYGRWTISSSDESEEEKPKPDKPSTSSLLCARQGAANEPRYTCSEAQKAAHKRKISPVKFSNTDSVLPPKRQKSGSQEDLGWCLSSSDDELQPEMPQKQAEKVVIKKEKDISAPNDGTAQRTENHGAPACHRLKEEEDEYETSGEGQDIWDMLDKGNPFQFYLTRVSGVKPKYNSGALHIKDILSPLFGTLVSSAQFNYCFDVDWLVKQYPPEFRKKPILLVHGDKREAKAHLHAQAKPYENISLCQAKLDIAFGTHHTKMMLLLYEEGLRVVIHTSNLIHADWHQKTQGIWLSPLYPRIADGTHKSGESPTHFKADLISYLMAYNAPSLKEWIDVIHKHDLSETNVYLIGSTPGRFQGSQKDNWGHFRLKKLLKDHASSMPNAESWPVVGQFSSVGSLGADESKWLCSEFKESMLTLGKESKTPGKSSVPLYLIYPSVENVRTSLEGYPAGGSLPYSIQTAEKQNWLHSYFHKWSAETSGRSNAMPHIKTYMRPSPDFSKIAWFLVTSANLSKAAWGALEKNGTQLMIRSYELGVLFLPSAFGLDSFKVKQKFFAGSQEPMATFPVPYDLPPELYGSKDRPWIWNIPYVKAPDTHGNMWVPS
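Here, a 5' biotin and 3' phosphotyrosine-FITC DNA oligonucleotide reports Tdp1 activity: intact substrate bridges AlphaScreen beads, while cleavage leaves a 3' phosphate and drops signal. All incubations at room temperature.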
Giardia kill: Small Molecules that selectively kill Giardia lamblia: qHTS; 0.15% of 340,000 active; Giardia lamblia trophozoite viability; activity change, % at 7.66 µM, hits read low; AID 540267, 2011; in the data active means activity change below about -80%; inconclusive means between about -30% and that limit;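 further: parasites exposed to compound for two days anaerobically before the ATP read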
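Viability, read as ATP luminescence: trophozoites at 100 cells/well, compound added, 48 hrs anaerobic at 37 deg C, then 15-30 min room-temperature development before reading.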
ELG1 DNA repair: qHTS screen for small molecules that inhibit ELG1-dependent DNA repair in human embryonic kidney (HEK293T) cells expressing luciferase-tagged ELG1; HEK293T ELG1-luciferase reporter, luminescence, 16 h; DNA damage induced by 5-fluorouridine; 2.3% of 330,000 active; Potency, µM (top dose mostly 46.1 µM), actives largely listed as inhibitors; further: nearly all actives have a fitted effect of over 55% in size
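Luminescence from the luciferase reporter, measured 30 min after ONE-Glo reagent at room temperature, was the read-out. Beforehand, 2,000 cells per well were exposed for 16 hr at 37 °C to 5-fluorouridine together with compound or vehicle.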
Numbers stand for hits; 0 = inactive; ? = inconclusive; - = not tested or not shown. Only some compounds are listed: those with a hit (about 19% of all), similar ones and a draw of the others. Unless noted, the call rests on the fitted dose curve; in most records, active means well fitted curve in the direction sought with a large enough effect; inconclusive means small, poorly fitted or top-dose-only effect, or another doubt; inactive means no such curve, though single readings can be large; an effect the other way counts as inactive or inconclusive.

SMILES	IL1B secr inh	DT40 TDP1 no CPT	TDP1 cell CPT	TDP1 inh	Giardia kill	ELG1 DNA repair
CCOC(=O)[C@]12CCCC=C1N(Cc1ccc(Cl)cc1Cl)C(=O)[C@H](CC(=O)NCc1ccc(C)o1)C2	0	?	?	-	-	-
CCCN1C(=O)/C(=C/c2ccco2)SC1=Nc1ccc(OC)cc1	0	?	0	0	0	?
NC(N)=Nc1ccc(C=C2C=Cc3ccccc32)cc1	-68	9.2µM	9.2µM	-	0	-
COc1cccc(NCc2cc(=O)oc3cc(C)c(O)cc23)c1	0	?	?	-	0	0
C=C(C)CSc1nc2sc3c(c2c(=O)n1-c1ccccc1)CCN(C)C3	0	29.1µM	?	-	0	0
COc1ccc(CCN2C(=O)CN(C3CCCCCC3)C(=O)C2c2ccc(C)cc2)cc1OC (centres undefined)	-	23.1µM	?	0	-	-
Cc1c(C(=O)NCCc2ccccc2)cccc1-n1cnc2cccnc21	-	?	?	0	-	-
Cc1ccc(-c2nn(-c3ccc(F)cc3)c3c2cnc2cc(F)c(F)cc23)cc1	-	?	0	0	-	-
COc1ccc(C2C(C(N)=O)=C(C)Nc3nc(SCc4ccccc4Cl)nn32)cc1OC (centres undefined)	-	0	0	0	-	-
COC(=O)c1c(N2C(=O)[C@H]3[C@@H](C2=O)[C@]2(C(=O)Nc4c2ccc(C)c4C)N2CCC[C@@H]32)sc(C)c1C	0	16.4µM	18.4µM	0	0	6.51µM
Cc1cc(C(=O)COC(=O)c2ccccc2O)c(C)n1CC1CCCO1 (centres undefined)	0	0	?	0	0	?
COC(=O)c1ccccc1NC(=O)C(C)Oc1ccccc1 (centres undefined)	0	5.8µM	7.3µM	-	0	0
CCOC(=O)N1CCc2c(sc(NCc3cc(OC)ccc3OC)c2C(=O)Nc2cc(OC)ccc2OC)C1	-	?	?	0	-	-
Cc1cc(=O)[nH]c(SC(C)C(=O)Nc2cccc3ccccc23)n1 (centres undefined)	0	0	0	0	0	0
CCN1C(=NCCc2ccccn2)N[C@@H](c2cccc(C(F)(F)F)c2)C(C(=O)OC)=C1C	?	16µM	11µM	0	0	0
O=C(O)CCN1C(=O)c2ccc(NC(=O)COc3ccccc3)cc2C1=O	0	0	0	0	?	0
CCOC(=O)/C(=C/c1ccc(OC(=O)c2ccccc2)cc1)C(C)=O	0	?	18µM	0	0	?
Cc1ccc(F)cc1NC(=O)CCNC(=O)c1ccc([N+](=O)[O-])cc1	-74.1	?	0	-	0	0
CCC(=O)Nc1sc2c(c1C(=O)Nc1cccc(C)c1)CCCC2	-	-	-	0	-	-
CC(C)(C)C(=O)Cn1c(=N)n(Cc2ccccc2Cl)c2ccccc21	0	26µM	26µM	0	0	0
Cc1cc(=O)oc2cc(OCC3CC(c4ccc(Cl)cc4)=NO3)ccc12 (centres undefined)	0	?	28µM	0	0	?
O=C(N/N=C/c1cc([N+](=O)[O-])ccc1O)C1CCCCC1	0	4.61µM	5.17µM	0	0	0
CC(=O)Nc1ccc(NCc2ccc(C)s2)cc1	0	0	0	-	0	?
CC(C)Cn1c(-c2csc3c2CCCC3)n[nH]c1=S	0	?	0	0	0	0
CCOC(=O)CSc1n[nH]c(NC(=O)c2cccc(C(F)(F)F)c2)n1	0	0	0	0	0	0
COc1ccc(OCC(=O)N(Cc2cccs2)c2ccc(OC)cc2)cc1	-	23µM	16µM	0	-	-
COC(=O)[C@H](Cc1ccc(O)cc1)NC(=O)Cn1cnc(C(=O)Nc2ccc(C)c(C)c2)n1	0	0	0	0	0	?
CCN(CC)C(=O)C1=C(C)N(Cc2ccc(F)cc2)C(=O)C(CC(=O)NCc2cccs2)C1 (centres undefined)	?	0	0	-	-	-
CCOC(=O)N1CCN(C(=O)C[C@@H]2C[C@@]3(C(=O)OCC)CCC=C3N(Cc3ccccc3)C2=O)CC1	0	0	0	-	-	-
Cc1cc(C)cc(-n2c3nc4ccccc4nc3c3c(=O)n(Cc4ccco4)cnc32)c1	0	12µM	23µM	0	0	0
